What all share (assay): DAPPL (digital affinity profiling via proximity ligation, sequencing); 10 mM Tris-HCl pH 7.5, 50 mM NaCl, 1 mM DTT, 4% glycerol, room temperature, 30 min; GST-TFs on glutathione beads, 16-mer random dsDNA library, 0.1% formaldehyde crosslink after washing; high values mean tight binding
Test [1] addresses T1, FLI1 (Homo sapiens, UniProt Q01543 1-452).
T1 sequence: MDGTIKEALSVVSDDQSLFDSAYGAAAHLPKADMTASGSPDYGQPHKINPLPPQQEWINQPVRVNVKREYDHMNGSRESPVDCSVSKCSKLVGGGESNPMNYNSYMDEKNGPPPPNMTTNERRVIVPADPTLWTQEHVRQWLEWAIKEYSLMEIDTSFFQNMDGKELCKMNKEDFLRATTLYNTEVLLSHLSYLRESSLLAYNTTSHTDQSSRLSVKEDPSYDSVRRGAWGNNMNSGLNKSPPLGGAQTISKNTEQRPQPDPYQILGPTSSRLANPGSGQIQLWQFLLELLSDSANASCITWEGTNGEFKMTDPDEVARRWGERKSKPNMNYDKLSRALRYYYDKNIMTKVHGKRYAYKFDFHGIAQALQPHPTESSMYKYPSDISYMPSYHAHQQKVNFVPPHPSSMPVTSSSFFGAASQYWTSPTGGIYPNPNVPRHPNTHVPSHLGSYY
Conditions: protein: recombinant; tags: N-terminal GST; dsDNA, one strand shown. Summed up: (§1)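 The binding signal reported is, for every hexamer, its read frequency for a factor over its read frequency for the tag-only sample. Reads came from pools of yeast-expressed, GST-fused human transcription factors on glutathione beads, barcoded with DNA and mixed with that sample, which were incubated with 200 nmole of a random double-stranded 16-mer DNA library in Tris/NaCl/DTT/glycerol buffer at room temperature for 30 min. After washing, the pools were crosslinked with 0.1% formaldehyde, proximity-ligated with BsaI/T4 ligase for 1 h at 37 °C, PCR-amplified and sequenced on an Illumina NextSeq500.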

Test [2] addresses T2, ELK1 (Homo sapiens, UniProt P19419 1-428).
T2 sequence: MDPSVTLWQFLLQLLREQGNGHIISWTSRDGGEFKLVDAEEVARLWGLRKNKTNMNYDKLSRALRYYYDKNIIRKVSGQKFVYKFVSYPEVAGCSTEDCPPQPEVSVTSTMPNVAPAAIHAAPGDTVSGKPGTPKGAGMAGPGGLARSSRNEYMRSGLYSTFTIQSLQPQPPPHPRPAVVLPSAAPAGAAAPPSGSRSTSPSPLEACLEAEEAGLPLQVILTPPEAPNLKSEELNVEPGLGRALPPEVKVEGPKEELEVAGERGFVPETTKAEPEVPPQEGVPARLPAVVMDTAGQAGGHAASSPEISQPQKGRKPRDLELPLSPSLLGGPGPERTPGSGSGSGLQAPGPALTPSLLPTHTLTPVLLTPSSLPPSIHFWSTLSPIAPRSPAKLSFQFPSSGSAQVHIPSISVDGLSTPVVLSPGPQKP
Conditions: protein: recombinant; tags: N-terminal GST; dsDNA, one strand shown. An outline of the steps:
as §1

Test [3] deals with T3, GABPA (Homo sapiens, UniProt Q06546 1-454).
T3 sequence: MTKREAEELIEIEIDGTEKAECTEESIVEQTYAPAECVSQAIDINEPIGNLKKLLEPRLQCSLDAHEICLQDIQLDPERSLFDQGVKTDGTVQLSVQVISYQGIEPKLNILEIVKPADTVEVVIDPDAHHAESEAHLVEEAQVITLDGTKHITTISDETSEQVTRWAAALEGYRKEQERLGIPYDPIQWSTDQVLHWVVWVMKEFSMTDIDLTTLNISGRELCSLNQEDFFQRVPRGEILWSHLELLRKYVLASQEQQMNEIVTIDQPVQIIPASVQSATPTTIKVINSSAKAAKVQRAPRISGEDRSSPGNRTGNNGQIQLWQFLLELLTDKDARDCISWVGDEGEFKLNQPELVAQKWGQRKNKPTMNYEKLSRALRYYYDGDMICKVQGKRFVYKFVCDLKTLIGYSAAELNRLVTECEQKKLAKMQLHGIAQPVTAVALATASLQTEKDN
Conditions: protein: recombinant; tags: N-terminal GST; dsDNA, one strand shown. Summed up:
as §1

In test [4] the target is T4, ERG (Homo sapiens, UniProt P11308 1-479).
T4 sequence: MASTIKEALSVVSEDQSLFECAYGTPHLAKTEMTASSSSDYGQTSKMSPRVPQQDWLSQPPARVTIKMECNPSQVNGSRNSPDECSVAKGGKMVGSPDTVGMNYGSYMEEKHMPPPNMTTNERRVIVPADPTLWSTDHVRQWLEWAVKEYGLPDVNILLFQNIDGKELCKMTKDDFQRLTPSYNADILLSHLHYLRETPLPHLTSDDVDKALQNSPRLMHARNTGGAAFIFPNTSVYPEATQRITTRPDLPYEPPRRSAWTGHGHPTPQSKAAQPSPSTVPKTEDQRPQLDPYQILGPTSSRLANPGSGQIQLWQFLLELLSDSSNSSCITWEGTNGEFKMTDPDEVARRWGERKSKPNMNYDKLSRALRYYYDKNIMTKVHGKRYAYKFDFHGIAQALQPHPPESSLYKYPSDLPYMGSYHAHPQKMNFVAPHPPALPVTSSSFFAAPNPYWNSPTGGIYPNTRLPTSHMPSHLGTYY
Conditions: protein: recombinant; tags: N-terminal GST; dsDNA, one strand shown. An outline of the steps:
as §1

Test [5] addresses ELF1 (Homo sapiens, UniProt P32519 1-619). Conditions: protein: recombinant; tags: N-terminal GST; dsDNA, one strand shown. An outline of the steps:
as §1

The target of test [6] is T5, EHF (Homo sapiens, UniProt Q9NZC4 1-300).
T5 sequence: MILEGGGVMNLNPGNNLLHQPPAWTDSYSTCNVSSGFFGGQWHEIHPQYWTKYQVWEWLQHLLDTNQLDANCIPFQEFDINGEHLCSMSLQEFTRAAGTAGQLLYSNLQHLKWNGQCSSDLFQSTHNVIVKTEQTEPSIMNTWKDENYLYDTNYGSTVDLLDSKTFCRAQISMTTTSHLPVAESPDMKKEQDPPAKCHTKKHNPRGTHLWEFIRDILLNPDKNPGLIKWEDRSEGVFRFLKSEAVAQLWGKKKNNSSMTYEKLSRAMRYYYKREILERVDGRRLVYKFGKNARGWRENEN
The settings on record: protein: recombinant; tags: N-terminal GST; dsDNA, one strand shown. An outline of the steps: as §1

Test [7] addresses SPI1 (Homo sapiens, UniProt P17947 1-270). Conditions: protein: recombinant; tags: N-terminal GST; dsDNA, one strand shown. Summed up:
as §1

The target of test [8] is SPIB (Homo sapiens, UniProt Q01892 1-262). Conditions: protein: recombinant; tags: N-terminal GST; dsDNA, one strand shown. An outline of the steps:
as §1

For test [9], the target named is T6, ELK3 (Homo sapiens, UniProt P41970 1-407).
T6 sequence: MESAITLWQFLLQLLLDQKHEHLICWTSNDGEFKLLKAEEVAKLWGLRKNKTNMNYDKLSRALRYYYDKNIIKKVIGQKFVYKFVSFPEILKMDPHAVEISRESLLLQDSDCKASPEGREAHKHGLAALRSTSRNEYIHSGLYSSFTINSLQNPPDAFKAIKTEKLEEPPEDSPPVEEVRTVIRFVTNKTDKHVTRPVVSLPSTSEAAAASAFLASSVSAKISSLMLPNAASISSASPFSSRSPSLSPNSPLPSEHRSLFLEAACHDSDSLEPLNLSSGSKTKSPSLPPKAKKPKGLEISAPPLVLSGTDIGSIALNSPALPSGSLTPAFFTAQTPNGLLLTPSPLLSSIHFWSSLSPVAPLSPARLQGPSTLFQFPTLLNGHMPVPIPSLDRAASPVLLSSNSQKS
Conditions: protein: recombinant; tags: N-terminal GST; dsDNA, one strand shown. An outline of the steps:
as §1

Test [10] addresses T7, FEV (Homo sapiens, UniProt Q99581 1-238).
T7 sequence: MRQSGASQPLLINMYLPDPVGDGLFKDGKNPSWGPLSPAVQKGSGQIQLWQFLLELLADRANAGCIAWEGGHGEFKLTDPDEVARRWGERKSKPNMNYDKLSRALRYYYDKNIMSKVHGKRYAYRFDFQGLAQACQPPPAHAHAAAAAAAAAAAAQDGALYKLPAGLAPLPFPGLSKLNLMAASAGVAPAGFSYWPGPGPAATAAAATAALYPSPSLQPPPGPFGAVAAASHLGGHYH
The settings on record: protein: recombinant; tags: N-terminal GST; dsDNA, one strand shown. Summed up: as §1

The target in test [11] is ETV5 (Homo sapiens, UniProt P41161 1-510). The settings on record: protein: recombinant; tags: N-terminal GST; dsDNA, one strand shown. An outline of the steps: as §1
The target in test [12] is HSF1 (Homo sapiens, UniProt Q00613 1-529). Conditions: protein: recombinant; tags: N-terminal GST; chain copies: 3; dsDNA, one strand shown. Summed up:
as §1

Test [13] addresses T8, SPIC (Homo sapiens, UniProt Q8N5J4 1-248).
T8 sequence: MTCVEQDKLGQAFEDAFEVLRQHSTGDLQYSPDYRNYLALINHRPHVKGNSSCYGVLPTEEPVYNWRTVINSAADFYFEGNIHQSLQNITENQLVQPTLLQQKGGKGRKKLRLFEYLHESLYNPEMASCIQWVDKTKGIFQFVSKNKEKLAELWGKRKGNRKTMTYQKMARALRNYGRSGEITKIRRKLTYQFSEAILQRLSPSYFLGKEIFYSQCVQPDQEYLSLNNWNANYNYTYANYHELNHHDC
Conditions: protein: recombinant; tags: N-terminal GST; dsDNA, one strand shown. Summed up:
as §1

The target of test [14] is ELF4 (Homo sapiens, UniProt Q99607 1-663). Conditions: protein: recombinant; tags: N-terminal GST; dsDNA, one strand shown. An outline of the steps:
as §1

Test [15] addresses T9, ELK4 (Homo sapiens, UniProt P28324-2 1-405).
T9 sequence: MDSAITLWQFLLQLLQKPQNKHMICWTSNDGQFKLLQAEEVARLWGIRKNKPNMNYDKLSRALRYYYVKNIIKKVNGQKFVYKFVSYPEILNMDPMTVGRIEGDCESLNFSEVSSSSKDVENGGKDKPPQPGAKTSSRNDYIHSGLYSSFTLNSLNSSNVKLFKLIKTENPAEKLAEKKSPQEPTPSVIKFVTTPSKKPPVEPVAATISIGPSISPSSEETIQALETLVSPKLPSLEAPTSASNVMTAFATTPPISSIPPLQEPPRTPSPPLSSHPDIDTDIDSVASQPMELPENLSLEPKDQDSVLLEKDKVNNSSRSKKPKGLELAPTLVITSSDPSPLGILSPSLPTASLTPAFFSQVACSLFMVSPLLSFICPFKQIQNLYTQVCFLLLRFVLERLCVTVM
The settings on record: protein: recombinant; tags: N-terminal GST; dsDNA, one strand shown. An outline of the steps:
as §1

Test [16] concerns the target T10, ETV2 (Homo sapiens, UniProt O00321 1-342).
T10 sequence: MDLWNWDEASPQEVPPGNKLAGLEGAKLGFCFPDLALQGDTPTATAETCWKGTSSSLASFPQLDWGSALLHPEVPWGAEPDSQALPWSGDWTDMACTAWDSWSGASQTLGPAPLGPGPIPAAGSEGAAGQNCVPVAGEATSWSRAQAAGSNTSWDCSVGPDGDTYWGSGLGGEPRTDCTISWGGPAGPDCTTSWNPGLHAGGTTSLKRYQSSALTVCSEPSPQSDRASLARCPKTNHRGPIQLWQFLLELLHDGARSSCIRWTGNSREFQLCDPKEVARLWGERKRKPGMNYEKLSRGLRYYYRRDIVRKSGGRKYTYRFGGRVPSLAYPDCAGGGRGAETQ
The settings on record: protein: recombinant; tags: N-terminal GST; dsDNA, one strand shown. An outline of the steps:
as §1

Test [17] deals with T11, ELF3 (Homo sapiens, UniProt P78545 1-371).
T11 sequence: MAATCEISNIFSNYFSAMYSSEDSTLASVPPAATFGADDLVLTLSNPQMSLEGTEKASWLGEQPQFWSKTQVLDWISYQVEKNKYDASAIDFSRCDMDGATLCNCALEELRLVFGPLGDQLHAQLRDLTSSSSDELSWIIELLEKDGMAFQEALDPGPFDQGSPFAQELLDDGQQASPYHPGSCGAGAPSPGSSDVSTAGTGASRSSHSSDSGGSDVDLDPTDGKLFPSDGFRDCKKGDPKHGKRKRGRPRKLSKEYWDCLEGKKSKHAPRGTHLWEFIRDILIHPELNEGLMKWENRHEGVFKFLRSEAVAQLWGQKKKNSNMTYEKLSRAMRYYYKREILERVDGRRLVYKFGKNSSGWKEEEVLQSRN
The settings on record: protein: recombinant; tags: N-terminal GST; dsDNA, one strand shown. An outline of the steps: as §1

The target of test [18] is CRX (Homo sapiens, UniProt O43186 1-299). The settings on record: protein: recombinant; tags: N-terminal GST; dsDNA, one strand shown. An outline of the steps: as §1
Test [19] deals with ETV1 (Homo sapiens, UniProt P50549 1-477). Conditions: protein: recombinant; tags: N-terminal GST; dsDNA, one strand shown. An outline of the steps:
as §1

Sequence of HSF1 (Q00613 whole entry): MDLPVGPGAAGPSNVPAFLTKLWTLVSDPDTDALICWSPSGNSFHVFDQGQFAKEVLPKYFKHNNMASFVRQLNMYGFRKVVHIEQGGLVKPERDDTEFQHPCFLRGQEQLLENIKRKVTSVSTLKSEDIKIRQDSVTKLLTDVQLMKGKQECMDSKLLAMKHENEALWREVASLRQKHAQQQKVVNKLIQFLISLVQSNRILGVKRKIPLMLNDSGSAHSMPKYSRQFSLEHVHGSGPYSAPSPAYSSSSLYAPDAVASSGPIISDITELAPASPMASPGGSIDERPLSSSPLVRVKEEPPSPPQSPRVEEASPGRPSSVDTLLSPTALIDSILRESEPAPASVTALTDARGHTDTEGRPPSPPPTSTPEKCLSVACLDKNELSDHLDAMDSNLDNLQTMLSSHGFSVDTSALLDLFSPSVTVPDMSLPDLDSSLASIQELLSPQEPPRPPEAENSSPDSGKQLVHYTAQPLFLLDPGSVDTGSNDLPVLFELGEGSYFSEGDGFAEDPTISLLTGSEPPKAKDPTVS
Sequence of ELF1 (P32519 whole entry): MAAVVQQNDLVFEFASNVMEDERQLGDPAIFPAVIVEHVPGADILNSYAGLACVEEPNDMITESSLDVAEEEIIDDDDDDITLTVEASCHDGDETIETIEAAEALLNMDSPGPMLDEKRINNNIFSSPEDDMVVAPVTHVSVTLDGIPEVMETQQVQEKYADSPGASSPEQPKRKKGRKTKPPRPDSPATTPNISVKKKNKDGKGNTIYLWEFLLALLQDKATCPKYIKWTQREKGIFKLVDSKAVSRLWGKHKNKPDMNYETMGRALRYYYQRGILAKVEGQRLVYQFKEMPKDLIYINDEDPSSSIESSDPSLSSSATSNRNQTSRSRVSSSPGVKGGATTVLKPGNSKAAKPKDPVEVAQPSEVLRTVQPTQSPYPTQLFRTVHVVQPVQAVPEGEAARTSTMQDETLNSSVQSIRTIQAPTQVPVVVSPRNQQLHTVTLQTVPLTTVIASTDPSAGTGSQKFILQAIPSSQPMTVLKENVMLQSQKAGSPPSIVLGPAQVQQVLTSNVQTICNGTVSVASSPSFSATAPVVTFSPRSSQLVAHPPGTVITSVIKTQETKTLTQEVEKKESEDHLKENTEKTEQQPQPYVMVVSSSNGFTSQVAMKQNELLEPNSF
Sequence of SPIB (Q01892 whole entry): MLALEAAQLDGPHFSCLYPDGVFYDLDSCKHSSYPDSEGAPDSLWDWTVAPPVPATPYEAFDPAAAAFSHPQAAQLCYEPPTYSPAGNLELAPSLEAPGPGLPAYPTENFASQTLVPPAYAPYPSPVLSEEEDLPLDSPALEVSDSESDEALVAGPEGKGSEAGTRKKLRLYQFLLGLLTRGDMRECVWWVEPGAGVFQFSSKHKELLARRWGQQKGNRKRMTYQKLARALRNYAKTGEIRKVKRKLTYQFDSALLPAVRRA
Sequence of ETV1 (P50549 whole entry): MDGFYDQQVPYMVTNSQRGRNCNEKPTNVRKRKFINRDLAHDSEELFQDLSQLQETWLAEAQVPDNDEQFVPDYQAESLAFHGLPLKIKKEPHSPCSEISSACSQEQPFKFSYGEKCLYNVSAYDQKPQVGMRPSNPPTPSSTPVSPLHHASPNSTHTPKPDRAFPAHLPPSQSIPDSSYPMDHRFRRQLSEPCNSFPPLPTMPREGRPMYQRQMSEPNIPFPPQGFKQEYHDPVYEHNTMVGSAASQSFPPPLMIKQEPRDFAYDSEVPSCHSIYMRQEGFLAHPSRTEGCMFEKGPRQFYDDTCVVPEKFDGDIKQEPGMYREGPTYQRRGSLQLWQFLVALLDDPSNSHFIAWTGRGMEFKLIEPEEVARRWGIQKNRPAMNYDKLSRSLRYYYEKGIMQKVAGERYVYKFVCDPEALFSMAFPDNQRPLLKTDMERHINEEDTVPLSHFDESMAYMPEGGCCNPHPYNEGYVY
Sequence of ETV5 (P41161 whole entry): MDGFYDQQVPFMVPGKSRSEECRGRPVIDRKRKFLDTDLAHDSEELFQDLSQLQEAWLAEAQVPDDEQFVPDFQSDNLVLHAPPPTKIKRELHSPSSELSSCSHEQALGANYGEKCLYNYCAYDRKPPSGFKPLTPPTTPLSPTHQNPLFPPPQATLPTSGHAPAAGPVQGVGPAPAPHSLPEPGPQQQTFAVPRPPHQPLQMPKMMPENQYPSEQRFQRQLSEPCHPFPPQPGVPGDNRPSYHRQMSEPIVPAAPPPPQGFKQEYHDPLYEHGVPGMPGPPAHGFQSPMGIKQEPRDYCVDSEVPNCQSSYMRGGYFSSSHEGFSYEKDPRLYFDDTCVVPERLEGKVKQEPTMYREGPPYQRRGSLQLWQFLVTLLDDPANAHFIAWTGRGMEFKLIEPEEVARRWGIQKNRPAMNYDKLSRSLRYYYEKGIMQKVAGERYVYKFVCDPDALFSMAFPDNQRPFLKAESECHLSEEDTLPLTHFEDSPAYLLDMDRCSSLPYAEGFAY
Sequence of ELF4 (Q99607 whole entry): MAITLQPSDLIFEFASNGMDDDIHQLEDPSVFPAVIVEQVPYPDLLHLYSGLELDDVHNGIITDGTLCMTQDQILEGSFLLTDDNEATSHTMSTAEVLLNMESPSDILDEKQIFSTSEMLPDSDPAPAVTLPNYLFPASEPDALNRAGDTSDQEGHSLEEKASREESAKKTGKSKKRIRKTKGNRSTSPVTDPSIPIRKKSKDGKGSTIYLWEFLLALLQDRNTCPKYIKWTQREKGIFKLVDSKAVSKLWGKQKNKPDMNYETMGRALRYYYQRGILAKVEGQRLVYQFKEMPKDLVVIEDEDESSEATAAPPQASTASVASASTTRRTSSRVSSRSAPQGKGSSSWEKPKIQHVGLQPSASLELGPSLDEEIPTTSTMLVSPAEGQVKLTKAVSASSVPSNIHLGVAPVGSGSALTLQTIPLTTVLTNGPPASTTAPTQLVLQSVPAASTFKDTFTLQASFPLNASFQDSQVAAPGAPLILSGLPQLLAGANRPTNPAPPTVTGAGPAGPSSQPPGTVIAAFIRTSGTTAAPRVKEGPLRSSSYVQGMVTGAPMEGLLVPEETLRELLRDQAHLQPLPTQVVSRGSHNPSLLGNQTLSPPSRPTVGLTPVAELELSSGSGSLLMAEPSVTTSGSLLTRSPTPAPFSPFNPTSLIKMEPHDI
Sequence of CRX (O43186 whole entry): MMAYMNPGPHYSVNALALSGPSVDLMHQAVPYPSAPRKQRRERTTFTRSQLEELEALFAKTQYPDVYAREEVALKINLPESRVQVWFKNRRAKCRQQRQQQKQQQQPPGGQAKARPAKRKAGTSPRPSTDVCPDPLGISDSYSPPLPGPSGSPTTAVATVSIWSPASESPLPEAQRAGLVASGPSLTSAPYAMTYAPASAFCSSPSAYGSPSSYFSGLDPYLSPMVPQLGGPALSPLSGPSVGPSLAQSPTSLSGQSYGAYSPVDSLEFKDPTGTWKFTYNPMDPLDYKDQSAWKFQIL

Take AGCTCA: the binding signal was 1.07 fold enrichment (6-mer frequency, TF over GST control) in test [1]; 1.1 fold enrichment (6-mer frequency, TF over GST control) in test [2]; 1.15 fold enrichment (6-mer frequency, TF over GST control) in test [3]; 1.08 fold enrichment (6-mer frequency, TF over GST control) in test [4]; 1.2 fold enrichment (6-mer frequency, TF over GST control) in [5]; 1.21 fold enrichment (6-mer frequency, TF over GST control) in test [6]. Further, the binding signal is 1.06 fold enrichment (6-mer frequency, TF over GST control) in test [7]; 1.17 fold enrichment (6-mer frequency, TF over GST control) in [8]; 1.12 fold enrichment (6-mer frequency, TF over GST control) in test [9]; 1.08 fold enrichment (6-mer frequency, TF over GST control) in test [10]; 1.1 fold enrichment (6-mer frequency, TF over GST control) in test [11]; 1.22 fold enrichment (6-mer frequency, TF over GST control) in test [12]. Besides, the binding signal is 1.08 fold enrichment (6-mer frequency, TF over GST control) in test [13]; 1.16 fold enrichment (6-mer frequency, TF over GST control) in [14]; 1.27 fold enrichment (6-mer frequency, TF over GST control) in [15]; 1.25 fold enrichment (6-mer frequency, TF over GST control) in test [16]; 1.11 fold enrichment (6-mer frequency, TF over GST control) in test [17]; 1.45 fold enrichment (6-mer frequency, TF over GST control) in test [18]. For the same sequence, the binding signal in [19] was 1.24 fold enrichment (6-mer frequency, TF over GST control).

For the origin of these results see paper PMC7862700, “An all-to-all approach to the identification of sequence-specific readers for epigenetic DNA modifications on cytosine”.
